# Source: PubChem BioAssay AID686978 (National Center for Advancing Translational Sciences (NCATS), 2013)
# Hit rate of the full screen: of about 420,000 compounds, about 64,000 (15%) were called active. About 27% were inconclusive and are not listed. The list is a sample of the results. Values without a mark were called inactive. Calls follow the shape of the dose curve; as a rule, active = well fitted inhibition curve with a large enough effect; inconclusive = small, poorly fitted or top-dose-only effect; inactive = flat fitted curve, though single readings scatter.
# Assay: qHTS for Inhibitors of human tyrosyl-DNA phosphodiesterase 1 (TDP1): qHTS in cells in absence of CPT; also: nearly all actives have a fitted effect of over 55% in size
# Settings: DT40 Tdp1-/- hTDP1 cells, no CPT, ATP luminescence, 48 h; activity change, negative = growth inhibition: at 46.2 µM (top of the series)
# Method in brief: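 Camptothecin absent (DMSO only). Human TDP1-complemented DT40 knockout cells, 400 cells/well, 37 °C for minimum 48 hr; ATP measured via CellTiter-Glo, 30 min dark incubation, luminescence.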
# % is scaled to controls: 0 for no effect and ±100 for the full control effect; potency is read from the fitted curve at half-maximal effect.
Compound,"activity change, negative = growth inhibition",Potency
COc1cccc(NC(=O)c2ccc(Cn3cc([N+](=O)[O-])cn3)o2)c1,-26.5%,
Nc1nnc(SCn2nnc3ccccc3c2=O)s1,-7.27%,
O=C(CN1CCCSc2ccccc21)N1CCN(S(=O)(=O)c2ccccc2)CC1,-21.5%,
COc1ccc(C(=O)NC(=S)NNC(=O)CCc2ccccc2)cc1,,6.51 µM (active)
COc1ccc(C(=O)NC2CC2)cc1OC1CCN(Cc2ccc(SC)cc2)CC1,-1.42%,
COc1ccc(N/N=C2/CCCCC2=O)cc1,-3.32%,
CC(Sc1nnc(Cc2ccc([N+](=O)[O-])cc2)o1)C(N)=O (stereo not given),-1.37%,
Cc1ccc(C(=O)N/C(=C/c2cccs2)C(=O)N2CCCCC2)cc1,-18.2%,
COc1ccc(C2NC(=O)C(=O)/C2=C(\O)c2ccc(Cl)cc2)cc1OC (stereo not given),-6.54%,
CC1(C(=O)NS(=O)(=O)c2ccc3ccccc3c2)CCN1C(=O)C1(c2ccc(Cl)cc2)CCC1 (stereo not given),-24.9%,
Cc1c(C=O)c2ccccc2n1CC(=O)O,10.6%,
C/C=C(/C)C(=O)Nc1cccc(C2=NOC3(C2)C[C@@H](C(N)=O)N(C(=O)C2(C)CC2)C3)c1 (stereo not given in full),-16.5%,
O=C(CSc1nncn1-c1cccnc1)N1CCOCC1,-2.75%,
CCN(CC)CCNS(=O)(=O)c1ccc(/C=C/C(=O)O)cc1,-7.55%,
O=C(NCc1ccccc1)C1=C[C@@H](C2CCCCC2)C[C@@H](OCc2ccc(CO)cc2)O1,,16.4 µM (active)
C[C@H]1CN([C@@H](C)CO)S(=O)(=O)c2ccc(-c3cccc(F)c3)cc2O[C@@H]1CN(C)C,-15.1%,
CCOC(=O)c1ccc(N2C(=O)CC(Sc3nc(O)c(CC)c(=O)[nH]3)C2=O)cc1 (stereo not given),3.43%,
CCCCC(=O)Nc1ccc(C(=O)NCCCn2ccnc2)cc1,13.2%,
O=C1NC(c2ccccc2)Oc2ccccc21 (stereo not given),-0.613%,
CCOc1ccc2[nH]c(=O)c(CN(Cc3nnnn3CCc3ccccc3)CC3CCCO3)cc2c1 (stereo not given),,14.6 µM (active)
COc1cc(C2CC(=O)N3CN(Cc4ccccc4)CSC3=C2C#N)ccc1OCc1ccccc1 (stereo not given),-22%,
CC(Oc1ccccc1)C(=O)N[C@@H]1C(=O)N2[C@@H]1SC(C)(C)[C@@H]2C(=O)O (stereo not given in full),-3.68% [at 21.1 µM],
C[C@H]1CC[C@]2(O[C@@H](CCO)C[C@@H](O)[C@@H]2O)O1,-14.8%,

Compound,"activity change, negative = growth inhibition",Potency
Cc1noc(C)c1CSc1nnc2ccc3ccccc3n12,-5.21%,
COCCn1c(=O)c(CCc2ccccc2)nc2cncnc21,22.6%,
CC1COc2ccccc2N1C(=O)c1cccnc1Cl (stereo not given),-1.42%,
COc1ccc(S(=O)(=O)N2CCC(C(=O)NCc3ccco3)CC2)cc1C,-21.2%,
O=C(NCC1CCCO1)c1cc2c([nH]c3ccccc32)c(-c2ccc(F)cc2)n1 (stereo not given),,1.84 µM (active)
COc1ccc2c(c1)c1nc3n(c(=O)c1n2CC(=O)Nc1ccccc1)CCS3,-22.7%,
Cc1nn(C)c(C)c1S(=O)(=O)N1CCc2ccccc21,-29.2%,
CCOc1ccc(NC(=O)C2CCN(C(=O)N3CCOc4ccccc43)CC2)cc1,,20.6 µM (active)
COc1cc(C(=O)Nn2c(O)c(C3=c4ccccc4=NC3=O)sc2=S)ccc1O,-4.32%,
CC(C)OC(=O)C(C#N)c1nc2ccccc2nc1N1CCN(Cc2ccccc2)CC1 (stereo not given),,23.1 µM (active)
Cc1ccc(S(=O)(=O)N2CCOCC2)cc1NC(=O)COC(=O)c1cnccn1,8.82%,
O=C(Nc1ccc(Cl)cc1)c1csc([C@H]2C[C@H](O)[C@@H](CO)O2)n1,-24.7%,
COc1ccc(OC)c(/C=N/NC(=O)c2ccc[n+](CC(=O)c3ccccc3)c2)c1,-16%,
CCCc1ccc(-c2c(C)sc(NC(=O)c3ccnn3C)c2C#N)cc1,,20.6 µM (active)
COc1cc([N+](=O)[O-])ccc1NC(=S)N1CCN(c2ccccn2)CC1,-15.4%,
Cc1cc(C(=O)OCC(=O)Nc2ccc(F)c(F)c2)c(C)o1,-2.49%,
CCOc1ccc(N(Cc2ccccc2)C(=O)c2nc(S(C)(=O)=O)ncc2Cl)cc1,,0.58 µM (active)
O=C(COC(=O)/C=C/c1cccs1)NC1CCCCC1,16.1%,
CC(=O)Nc1cccc(C(=O)OCC(=O)NCc2cc(C)c(O)c(C)c2)c1,6.94%,
COCCNC(=O)c1ccc2c(c1)ncn2-c1ccc(C)c(Cl)c1,,14.6 µM (active)
O=C(O)C(O)[C@@](O)(Cc1ccc(O)cc1)C(=O)O (stereo not given in full),-5.46%,
Cc1cc(OC(C)C(=O)NC2CC(C)(C)NC(C)(C)C2)c2c(C)cc(=O)oc2c1 (stereo not given),3.08%,
CCOC(=O)N1CCN(S(=O)(=O)c2ccc(C(=O)Nc3ccc(F)cc3F)cc2)CC1,,1.64 µM (active)

Compound,"activity change, negative = growth inhibition",Potency
COc1ccc(NC(=O)C(c2ccccc2)N2Cc3ccccc3C2=O)cc1 (stereo not given),-8.19%,
Cc1noc(C)c1-c1cc(NCc2cccnc2)ncn1,2.95%,
CCOC(=O)c1cccc(NC(=O)C2CCCN(S(=O)(=O)c3cnc[nH]3)C2)c1 (stereo not given),1%,
CCCCn1c(N)c(N(CC)C(=O)c2ccc(N(C)S(=O)(=O)c3ccc(C)cc3)cc2)c(=O)[nH]c1=O,-0.183%,
CCOc1cc(CNCc2ccccn2)ccc1OCC(=O)NC(C)(C)C,-73.4%,
CC(C)Oc1ccc(CNC(=O)C2CCN(c3nc4ccccc4n(C)c3=O)CC2)cc1,-15.9%,
NC(=O)N1CCCC1C(=O)Nc1ccc(Cl)c(Cl)c1 (stereo not given),-28.7%,
CC(NC(=O)COC(=O)c1cc(=O)[nH]c2ccccc12)c1ccccc1 (stereo not given),0.458%,
CC(C)n1c(=S)[nH]c2cc(C(F)(F)F)ccc21,,16.4 µM (active)
CCCCS(=O)(=O)c1oc(-c2cccs2)nc1S(=O)(=O)c1ccccc1,,1.16 µM (active)
CCOc1ccc(CNC(=O)C2CCCN(c3nnc(C)c4c(C)n(-c5ccccc5)nc34)C2)cc1 (stereo not given),,18.4 µM (active)
CS(=O)(=O)N(CC(=O)N1CCCC1)Cc1ccccc1,-6.97%,
Cn1cnnc1Sc1ccc(CN2CCN(C3CCCC3)C(CCO)C2)o1 (stereo not given),4.43%,
COCCn1c(=O)c(-c2cccc(F)c2)nc2cncnc21,2.81%,
O=C(Cn1nc(C(=O)O)c2ccccc2c1=O)Nc1ccc(F)cc1,14.5%,
CC1=NN(C(C)C)C(=O)C1,-12.2%,
CSc1ccc(CCNC(=O)CS(=O)(=O)Cc2nc(-c3ccccc3F)oc2C)cc1,-25.8%,
COc1cccc(C(=O)Nc2cc3c(cc2Br)OCCCO3)c1,-42%,
Cc1occc1C(=O)NNC(=S)NCC(C)C,-1.82%,
O=C(CSc1nnc(-c2cccs2)n1-c1ccccc1)NCc1ccco1,-11.9%,
Cc1ccc(S(=O)(=O)C2(S(=O)(=O)c3ccc(C)cc3)CCCC2)cc1,,6.51 µM (active)
COCCNC(=O)c1ccccc1NS(=O)(=O)c1ccc(C)c([N+](=O)[O-])c1,-13.7%,
NNC(=O)c1cccc(COCC(F)(F)C(F)F)c1,0.0307%,

Compound,"activity change, negative = growth inhibition",Potency
Cc1ccc([C@H]2N[C@]3(CCCN(CC4CCCCC4)C3=O)[C@H]3C(=O)N(Cc4ccccc4)C(=O)[C@@H]23)cc1,,23.1 µM (active)
Cc1cc(OCc2cc(C(=O)NCc3cc(C(C)C)no3)no2)cc(C)c1Cl,-12.7%,
Cc1ccc(CCN2CC(C(=O)O)CC2=O)cc1 (stereo not given),0.404%,
COC(=O)c1ccc(CSc2nncn2N)cc1,-20.8%,
CN(C)S(=O)(=O)c1cccc(NC(=O)COC(=O)c2cc(=O)[nH]c(=O)[nH]2)c1,-3.13%,
CC1(C)CN(c2ccc(-c3ccnc4ncnn34)cc2)C1=O,-20.8%,
CC(=O)NC(CC(=O)Nc1nccs1)c1ccccc1 (stereo not given),-1.06%,
COc1cccc(N2CC(NC(=O)/C=C\c3ccccc3)CC2=O)c1 (stereo not given),-25.4%,
CC(=O)NC(NC(=S)Nc1c(C)n(C)n(-c2ccccc2)c1=O)C(Cl)(Cl)Cl (stereo not given),6.77%,
O=C(Nc1nnc(C2CC2)s1)c1ccccn1,,16.4 µM (active)
CC1=NOC(=O)/C1=C\c1ccccc1,-19.8%,
NS(=O)(=O)c1cccc(NC(=O)CN2CCCc3ccccc32)c1,-2.52%,
COc1ccc(S(=O)(=O)Nc2ccc3cn[nH]c3c2)cc1[N+](=O)[O-],-26.8%,
C=CCNC(=O)C12CC3CC(C1)CC(C(=O)NCC=C)(C3)C2,-12.6%,
CCN(CC)C(=O)CSC1c2ccccc2C(=O)N1c1ccccc1 (stereo not given),-17.6%,
Cc1ccc(-c2nc3ccccc3[nH]c2=O)cc1,8.47%,
CCc1ccccc1NC(=O)CSc1nnc([C@@H](NC(=O)OC(C)(C)C)C(C)C)o1,-11%,
COC(=O)c1[nH]c2ccc(Br)cc2c1NC(=O)Oc1ccccc1,1.63%,
Cc1cc(Cl)nc(NC(=O)Nc2cccc(Cl)c2)n1,-24.8%,
CN(C)/N=C/c1cc(Cl)cc([N+](=O)[O-])c1O,-9.36%,
Cc1ccc(S(=O)(=O)N2[C@@H](c3cccc(Cl)c3)C(C(=O)O)=CC[C@H]2c2ccc(Cl)c(Cl)c2)cc1,-23.6%,
